Screening data (PubChem BioAssay)
G9a block: qHTS Assay for Inhibitors of Histone Lysine Methyltransferase G9a; Histone-lysine N-methyltransferase EHMT2 (Homo sapiens), Q96KQ7; G9a H3K9 monomethylation, AlphaScreen, 2 h; Potency, µM (series often up to 102 µM), without a hit: at the top dose activity, negative = inhibition, hits mostly inhibitors; actives 8.8% (n = 350,000); AID 504332, 2011; note: % is set by controls: 0 for no effect and ±100 for the full control effect; nearly all actives have a fitted effect of over 75% in size
Target sequence (Q96KQ7 913-1193 limits assumed): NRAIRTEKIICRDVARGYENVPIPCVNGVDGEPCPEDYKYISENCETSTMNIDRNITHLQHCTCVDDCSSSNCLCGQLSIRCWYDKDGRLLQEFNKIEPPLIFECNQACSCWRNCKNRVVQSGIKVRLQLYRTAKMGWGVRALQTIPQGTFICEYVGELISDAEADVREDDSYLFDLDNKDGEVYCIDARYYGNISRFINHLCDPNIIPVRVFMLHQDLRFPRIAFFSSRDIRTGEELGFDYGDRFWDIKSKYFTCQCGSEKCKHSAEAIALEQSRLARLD
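AlphaScreen detection with an anti-monomethyl H3K9 antibody quantified product after a 2 h room-temperature reaction containing 500 nM biotinylated H3K9 peptide, 20 µM SAM and 20 nM enzyme, which had been preincubated 15 min with compound.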
GLS inhibitor: qHTS for Inhibitors of Glutaminase (GLS); Glutaminase kidney isoform, mitochondrial (Homo sapiens), O94925; GLS enzymatic activity, qHTS titration; Potency, µM (highest dose often 45.5 µM), for the others: at the top dose activity change, negative = inhibition, actives largely listed as inhibitors; actives 0.21% (n = 410,000); AID 624170, 2012; note: % is set by controls: 0 for no effect and ±100 for the full control effect
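Read-out is an Amplex red fluorescence increase coupled through glutamate oxidase and HRP, measured before and after 30 min room-temperature incubation. hKGA is in 45 mM KH2PO4 (pH 8.2) with 0.02% Tween-20; glutamine added as 1mM solution.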
BAZ2B block: qHTS Assay for Inhibitors of BAZ2B; Bromodomain adjacent to zinc finger domain protein 2B (Homo sapiens), Q9UIF8; AlphaScreen BAZ2B-H3K14Ac peptide displacement; Potency, µM (series often up to 114 µM), for inactives: at the highest dose activity change, negative = inhibition, usual class: inhibitors; actives 4.4% (n = 360,000); AID 504333, 2011; note: % is set by controls: 0 for no effect and ±100 for the full control effect; nearly all actives have a fitted effect of over 60% in size
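AlphaScreen displacement of biotin-H3(5-23)K14Ac peptide (50 nM final) from BAZ2B (50 nM final) in PBS pH 7.4, 0.01% Tween-20; complex preformed 30 min RT, then compounds (top 110 uM) 30 min RT, beads 20 min dark.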
HP1b binding inh: HTS for Inhibitors of HP1-beta Chromodomain Interactions with Methylated Histone Tails | Chromobox protein homolog 1 (Homo sapiens), P83916 | AlphaScreen HP1-beta / biotin-H3K9me3 peptide binding | Potency, µM (titrated, usually from 114 µM), for inactives: at the highest dose activity change, negative = inhibition, usual class: inhibitors | actives 0.56% (n = 390,000) | AID 540317, 2011; note: nearly all actives have a fitted effect of over 70% in size
Target sequence (P83916 whole entry, looked up): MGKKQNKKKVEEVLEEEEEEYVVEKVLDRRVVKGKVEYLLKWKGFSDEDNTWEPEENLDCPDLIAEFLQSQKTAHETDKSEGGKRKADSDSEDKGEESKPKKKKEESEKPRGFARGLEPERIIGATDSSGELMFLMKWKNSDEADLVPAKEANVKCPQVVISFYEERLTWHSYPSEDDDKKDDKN
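AlphaScreen: HP1-beta (50 nM) preformed 30 min with biotin-H3(1-18)K9me3 peptide (50 nM) in PBS pH 7.4, 0.01% Tween-20. Compound added for 30 min at RT, then streptavidin donor/nickel chelate acceptor beads (10 ug/mL) for 30 min.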
JMJD2A Tudor: qHTS Assay for Inhibitors of JMJD2A-Tudor Domain. Potency, µM (titrated, usually from 114 µM), for inactives: at the top dose activity change, negative = inhibition, actives largely listed as inhibitors. Lysine-specific demethylase 4A (Homo sapiens), O75164. AlphaScreen JMJD2A-Tudor / H3K4me3 peptide binding. actives 4.4% (n = 390,000). AID 504339, 2011; note: % is set by controls: 0 for no effect and ±100 for the full control effect; nearly all actives have a fitted effect of over 50% in size
L3MBTL1 block: qHTS Assay for the Inhibitors of L3MBTL1; Lethal(3)malignant brain tumor-like protein 1 (Homo sapiens), Q9Y468; AlphaScreen L3MBTL1–H3K9me1 peptide binding; Potency, µM (series often up to 57.1 µM), without a hit: at the top dose activity, negative = inhibition, most hits filed as inhibitors; actives 0.66% (n = 230,000); note: % is set by controls: 0 for no effect and ±100 for the full control effect; nearly all actives have a fitted effect of over 60% in size
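AlphaScreen assay: L3MBTL1 (50 nM final) was preincubated 30 min at room temperature with biotinylated H3(1-15)K9me1 peptide (75 nM final), then 30 min with library compounds; streptavidin donor and nickel chelate acceptor beads (10 ug/mL final) added, 30 min dark.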
* marks the source's active call; other numbers are inactive results; ? = inconclusive; . = no result given; [ ] = remark or other dose. Rows were chosen to be rich in hits. Some 10% of all compounds tested hit in one or more screens of this group. Calls come from the whole dose curve; as a rule, active = well fitted curve in the direction sought with a large enough effect; inconclusive = small, poorly fitted or top-dose-only effect, or another doubt; inactive = no such curve, though single readings can be large; an effect the other way counts as inactive or inconclusive. Potency is the fitted concentration of half-maximal effect.

SMILES | G9a block | GLS inhibitor | BAZ2B block | HP1b binding inh | JMJD2A Tudor | L3MBTL1 block
Cc1[nH]n(-c2ccccc2)c(=O)c1C=Nc1ccc(S(=O)(=O)Nc2nccs2)cc1 | ? | 29.0% | ? | ? | ? | .
O=C(O)c1ccccc1NS(=O)(=O)c1ccc(NNC(=S)Nc2ccc(OC(F)F)cc2)c([N+](=O)[O-])c1 | 10µM* | ? | 7.94µM* | 10µM* | 25.1µM* | .
COc1ccc(N2CCN(C(c3cccs3)C(C)NC(=O)C(=O)N3CCCC3)CC2)cc1 (stereo not given) | 44.7µM* | 44.6% | 39.8µM* | -3.7% | ? | .
CCN1CCN(c2cc(C)c3cc(NC(=O)/C=C/c4cccc(Cl)c4)ccc3n2)CC1 | 11.2µM* | 1.5% | ? | -35.4% | 31.6µM* | .
CC(C)CN1CCc2nc(N3CCN(C)CC3)ncc2C1 | -2.8%[12.7 µM] | 2.3% | ? | 42.5% | -29.8% | .
CN(C)c1ccc(C(=O)c2ccc(O)cc2O)cc1 | -24.8%[59 µM] | 31.2% | ? | -6.6% | -25.2%[57.1 µM] | -6.9%
N=c1c2c(ncn1CCN1CCOCC1)Oc1ccc3ccccc3c1C2c1ccccc1 (stereo not given) | ? | . | -36.7% | 24.9% | -18.4% | .
CC(C)n1c(=O)[nH][nH]c1=S | 0.891µM* | ? | 50.1µM* | 12.6µM* | 8.91µM* | 1.7%
CCN(C(=O)Cn1c(=O)n(-c2ccccc2)c(=O)c2ccc(C(=O)NCc3ccc4c(c3)OCO4)cc21)c1cccc(C)c1 | -12.0%[59 µM] | -2.9% | -10.9% | 14.4% | -13.4% | .
COc1ccc(C(=O)NNC(=O)CSc2nc3c([nH]2)c(=O)n(C)c(=O)n3C)cc1 | 22.4µM* | 26.1% | -13.7% | 37.4% | 1.4% | 12.8%
O=C1c2ccccc2C(=O)c2c(NCCc3ccc(O)cc3)ccc(NCCc3ccc(O)cc3)c21 | 1.78µM* | . | . | . | . | .
CCOC(=O)C(C(=O)OCC)N(Cc1cc(OC)ccc1OC)C(=O)C1CC(CO[Si](C)(C)C(C)(C)C)=CN1C(=O)OC(C)(C)C (stereo not given) | . | . | . | 8.2% | -35.2% | .
CCc1cc2cc(C)cc(C)c2[nH]c1=S | 1.41µM* | -1.4% | ? | -24.8% | 8.91µM* | .
CCN(c1ccccc1)c1ccc2cc(S(=O)(=O)N3CCCC3)ccc2n1 | 18.2%[59 µM] | 5.6% | 51.0% | 147.2% | 76.9% | .
Cc1c(Cl)cccc1NC(=O)CN1C(=O)COc2ccc(S(=O)(=O)N3CCCCCC3)cc21 | 5.1%[59 µM] | -3.6% | -0.4% | 39.0% | 9.2% | .
Cc1ccc(-c2nc(C#N)c(NCc3cccc4c3OCO4)o2)cc1 | 10µM* | 4.8% | ? | ? | ? | -8.4%
N#Cc1nc(-c2ccc(OCc3ccccc3)cc2)oc1NCc1cccnc1 | ? | -4.3% | . | -18.1% | -22.8% | -13.5%
N=c1c2c(ncn1-c1ccccc1)Oc1ccc3ccccc3c1C2c1ccc2c(c1)OCCO2 (stereo not given) | . | . | . | . | 22.4µM* | .
CCC(=O)Nc1c(C)nn(-c2ccc(C)c(C)c2)c1C | 28.2µM* | 15.7% | -21.8% | 7.8% | 0.7% | -3.2%
COc1ccc(NC(=O)c2c(NCc3cccc(OC)c3)sc3c2CCCC3)cc1 | ? | -2.8% | -35.3% | 13.0% | ? | .
CCC1CCCCN1CCCNC(=O)c1[nH]c2ccccc2c1Sc1ccc(Cl)cc1 (stereo not given) | -44.2%[59 µM] | 2.6% | -35.8% | 42.8% | -5.6% | .
